This passage reports normalized growth results from PubChem BioAssay AID1159580 (chemical genetic matrix, 2015).

Hit rate of the full screen: of about 5,500 compounds, about 2,000 (36%) were called active. Roughly 18% stayed inconclusive and do not appear here. Some of the results follow. A number with no mark means an inactive call. Cut-off read from the data, not from the text of the source: active = normalized growth mostly below about 0.91 (no sharp cut-off); inconclusive = no clear call, values can overlap the other calls; inactive = mostly above about 0.92.

The experiment in a line: chemical genetic growth profiling, strain panel (AID 1159580).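 Note: tested at 20 µM; growth read once vehicle control cultures reached saturation at 30 °C; 1 = growth at the plate median or of vehicle wells.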 The settings on record: S. cerevisiae deletion strains, growth OD.
Setting [1] is: locus YAL040C, strain CLN3, stronger effect = lower value.
[2] abbreviates: locus YCL061C, strain MRC1 (second series), stronger effect = lower value.
Setting [3] is: locus YDR363W, strain ESC2, stronger effect = lower value.
Setting [4] is: locus YER002W, strain NOP16, stronger effect = lower value.
The mark [5] stands for this setting: locus YMR307W, strain GAS1, stronger effect = lower value.
Where [6] appears, read: locus YNL175C, strain NOP13, stronger effect = lower value.
Setting [7] is: locus YNL197C, strain WHI3, stronger effect = lower value.
[8] abbreviates: locus YNL224C, strain SQS1, stronger effect = lower value.
[9] abbreviates: locus YOR083W, strain WHI5 (second series), stronger effect = lower value.
[10] abbreviates: locus YPL241C, strain CIN2, stronger effect = lower value.

Regarding `NC(=NCc1ccc(Cl)c(Cl)c1)NC(=O)c1nc(Cl)c(N)nc1N`, the normalized growth runs as follows: under setting [1], 1.01; under setting [2], 0.999; under setting [3], 0.992; under setting [4], 1.01; (locus YMR263W, strain SAP30, stronger effect = lower value) 1.01; under setting [5], 0.993. In addition, the normalized growth is 0.995 (locus YNL153C, strain GIM3, stronger effect = lower value); 1.02 under setting [6]; 1.03 under setting [7]; 1.03 under setting [8]; 0.966 (locus YNL322C, strain KRE1, stronger effect = lower value); 1.01 under setting [9].

As for `CC(=O)OCC1=C(C(=O)O)N2C(=O)[C@@H](NC(=O)CCC[C@@H](N)C(=O)O)[C@H]2SC1`, the normalized growth by setting is: under setting [1], 0.993; under setting [2], 1; (locus YDR150W, strain NUM1, stronger effect = lower value) 1.01; under setting [3], 1.03; under setting [4], 1.02; (locus YGR078C, strain PAC10, stronger effect = lower value) 0.993. The normalized growth was 0.997 under setting [5]; 0.98 (locus YNL128W, strain TEP1, stronger effect = lower value); 1.01 under setting [6]; 1.02 under setting [7]; 1.03 under setting [8]; 1.04 under setting [9]. Also, the normalized growth is, setting by setting: (locus YPL055C, strain LGE1, stronger effect = lower value) 1.01; under setting [10], 1.

Take `c1ccc2c(c1)[I+]c1ccccc1-2`: the normalized growth runs as follows: (locus YAL013W, strain DEP1, stronger effect = lower value) 0.513 (active); under setting [1], 1.05; under setting [2], 0.63 (active); under setting [3], 0.302 (active); under setting [4], 1.02; (locus YJR075W, strain HOC1, stronger effect = lower value) 0.429 (active). The normalized growth runs as follows: under setting [6], 1.03; under setting [7], 0.958; under setting [8], 0.892 (active); under setting [9], 0.569 (active); under setting [10], 0.517 (active).
